# Assay results published in PubChem BioAssay (NCATS).
# “And” between values parts separate entries of the source, which are not always exact repeats. Equal entries are not always repeated. Records with an inconclusive call do not appear. More than one record can exist for a structure, and the calls need not agree. Unmarked numbers belong to inactive results. The source made the active and inactive calls. Unless noted, calls follow the shape of the dose curve; as a rule, active = well fitted curve in the direction sought with a large enough effect; inconclusive = small, poorly fitted or top-dose-only effect, or another doubt; inactive = no such curve, though single readings can be large; an effect the other way counts as inactive or inconclusive.
# How the values were obtained:
# [1] = target: Cellular tumor antigen p53 (Homo sapiens) (UniProt P04637); assay: Primary qHTS for small molecule compounds that upregulate eGFP-tagged delta133p53alpha (in N-terminal) cells. (AID 2060322); details: NCI-H358 eGFP-delta133p53alpha fluorescence, 24 h; activation: stronger effect = higher value; also: nearly all actives have a fitted effect of over 75% in size; also: potency is read from the fitted curve at half-maximal effect;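 as to activation: cells pre-induced with doxycycline then dosed without doxycycline; 0% = DMSO vehicle and 100% = reference activator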
# Method in brief: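 NCI-H358 cells pre-induced 24 h with 10 ng/ml doxycycline for eGFP-delta133p53alpha, plated dox-free and exposed 24 h at 37C to titrated compounds. Fixed, Hoechst-stained; gated GFP peak intensity by laser scanning cytometry, normalized to DMSO (0%) and 57.5 uM 5-azacytidine (100%).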
# [2] = target: Cellular tumor antigen p53 (Homo sapiens) (UniProt P04637); assay: Primary qHTS for small molecule compounds that upregulate eGFP-tagged delta133p53alpha (in C-terminal) cells. (AID 2060324); details: NCI-H358 delta133p53alpha-eGFP (C-terminal tag), GFP fluorescence imaging, 24 h; series mostly up to 57.5 µM;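 also: 0% = DMSO wells and 100% = 57.5 µM 5-azacytidine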
# Method in brief: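 Readout: filtered GFP peak intensity of gated cells (laser scanning cytometer), normalized plate-wise to intraplate controls, DMSO wells = 0% activity. Cells: NCI-H358 D133p53a-eGFP, dox 100 ng/ml 24 h beforehand, then compound 24 h, 37 °C.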
# [3] = target: Aldehyde dehydrogenase, mitochondrial (Homo sapiens) (UniProt P05091); assay: qHTS for Inhibitors of the Aldehyde Dehydrogenase Family (ALDH2) Primary screen (AID 2061308); details: ALDH2 enzyme inhibition qHTS, 1536-well; series mostly up to 56 µM;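 also: plate controls were vehicle for no effect and reference inhibitor for full effect; nearly all actives have a fitted effect of over 55% in size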
# [4] = target: Retinaldehyde dehydrogenase 3 (Homo sapiens) (UniProt P47895); assay: qHTS for Inhibitors of the Aldehyde Dehydrogenase Family (ALDH1A3) Primary screen (AID 2061315); details: ALDH inhibition qHTS; series mostly up to 56 µM;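 also: plate controls were DMSO vehicle for no effect and reference inhibitor for full effect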
# [5] = BET inhibitor-based combinations targeting novel dependencies in MECOM-rearranged (r) AML: OCI-AML3 cell line (AID 2202232); details: CellTiter-Glo luminescence, 48 h; Potency: OCI-AML3 viability; series mostly up to 46 µM; also: potency is read from the fitted curve at half-maximal effect; nearly all actives have a fitted effect of over 35% in size
# Method in brief: (§1)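 Here, 11-point titrations of each agent were applied to 500 seeded cells and incubated 48 hr; CellTiter-Glo signal, scaled against DMSO and empty wells, was integrated as AUC, then Z-scored within the individual line.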
# [6] = BET inhibitor-based combinations targeting novel dependencies in MECOM-rearranged (r) AML: MV-4-11 cell line (AID 2202233); details: MV-4-11 AML viability, CellTiter-Glo luminescence, 48 h; series mostly up to 46 µM; also: potency is read from the fitted curve at half-maximal effect; nearly all actives have a fitted effect of over 45% in size
# Method in brief: (§2)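 Normalized to DMSO and empty-well controls, the luminescence data from CellTiter-Glo after 48 hr drug exposure were fitted across 11 concentrations. Reported metrics are area under the dose-response curve and its Z-transformed form.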
# [7] = BET inhibitor-based combinations targeting novel dependencies in MECOM-rearranged (r) AML: HNT-34 cell line (AID 2202234); details: HNT-34 AML viability, CellTiter-Glo luminescence, 48 h; series mostly up to 46 µM; also: potency is read from the fitted curve at half-maximal effect; nearly all actives have a fitted effect of over 35% in size
# Method in brief: as §2
# [8] = BET inhibitor-based combinations targeting novel dependencies in MECOM-rearranged (r) AML: UCSD-AML1 cell line (AID 2202235); details: UCSD-AML1 AML cells viability, CellTiter-Glo, 48 h; series mostly up to 46 µM; also: potency is read from the fitted curve at half-maximal effect; nearly all actives have a fitted effect of over 40% in size
# Method in brief: as §2
# [9] = BET inhibitor-based combinations targeting novel dependencies in MECOM-rearranged (r) AML: AML-194 cell line (AID 2202237; also: potency is read from the fitted curve at half-maximal effect; nearly all actives have a fitted effect of over 40% in size); details: AML-194 (MECOM-r AML) viability, CellTiter-Glo, 48 h; series mostly up to 46 µM
# Method in brief: as §1
# [10] = BET inhibitor-based combinations targeting novel dependencies in MECOM-rearranged (r) AML: SET-2 cell line (AID 2202231); details: SET-2 AML cells viability, CellTiter-Glo luminescence, 48 h; viability: stronger effect = lower value, concentration not given here; also: potency is read from the fitted curve at half-maximal effect; nearly all actives have a fitted effect of over 35% in size
# Method in brief: as §1
# [11] = target: Aldehyde dehydrogenase, mitochondrial (Homo sapiens) (UniProt P05091); assay: qHTS for Inhibitors of the Aldehyde Dehydrogenase Family (ALDH2) Validation screens (AID 2061302; active = well fitted inhibition curve with a large enough effect; title and protocol of this record describe different tests;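 also: plate controls were DMSO vehicle for no effect and maximal DPI positive control response for full effect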); details: ALDH inhibition qHTS; series mostly up to 42.6 µM
# [12] = target: Aldehyde dehydrogenase, mitochondrial (Homo sapiens) (UniProt P05091); assay: qHTS for Inhibitors of the Aldehyde Dehydrogenase Family (ALDH2) Confirmatory screens (AID 2061303; active = well fitted inhibition curve with a large enough effect; title and protocol of this record describe different tests; also: % is scaled to controls: 0 for no effect and ±100 for the full control effect; nearly all actives have a fitted effect of over 45% in size); details: ALDH inhibition qHTS; series mostly up to 45.4 µM
# [13] = qHTS for Inhibitors of the Aldehyde Dehydrogenase Family (ALDH1A2, ALDH1A3, ALDH2, ALDH3A1) (AID 2061307); details: ALDH inhibition qHTS; series mostly up to 50.3 µM; also: test system not described further here; potency is read from the fitted curve at half-maximal effect; nearly all actives have a fitted effect of over 50% in size
# [14] = target: Retinaldehyde dehydrogenase 3 (Homo sapiens) (UniProt P47895); assay: qHTS for Inhibitors of the Aldehyde Dehydrogenase Family (ALDH1A3) Validation screen (AID 2061312); details: ALDH1A3 enzyme inhibition qHTS validation, fluorescence; series mostly up to 42.4 µM; also: % is scaled to controls: 0 for no effect and ±100 for the full control effect; nearly all actives have a fitted effect of over 45% in size
# [15] = target: Aldehyde dehydrogenase 1A1 (Homo sapiens) (UniProt P00352); assay: qHTS for Inhibitors of the Aldehyde Dehydrogenase Family (ALDH1A1) Confirmatory screens (AID 2061316); details: ALDH inhibition qHTS; series mostly up to 47.3 µM; also: potency is read from the fitted curve at half-maximal effect; nearly all actives have a fitted effect of over 65% in size
# Cellular tumor antigen p53 (Homo sapiens), sequence (P04637 whole entry, looked up): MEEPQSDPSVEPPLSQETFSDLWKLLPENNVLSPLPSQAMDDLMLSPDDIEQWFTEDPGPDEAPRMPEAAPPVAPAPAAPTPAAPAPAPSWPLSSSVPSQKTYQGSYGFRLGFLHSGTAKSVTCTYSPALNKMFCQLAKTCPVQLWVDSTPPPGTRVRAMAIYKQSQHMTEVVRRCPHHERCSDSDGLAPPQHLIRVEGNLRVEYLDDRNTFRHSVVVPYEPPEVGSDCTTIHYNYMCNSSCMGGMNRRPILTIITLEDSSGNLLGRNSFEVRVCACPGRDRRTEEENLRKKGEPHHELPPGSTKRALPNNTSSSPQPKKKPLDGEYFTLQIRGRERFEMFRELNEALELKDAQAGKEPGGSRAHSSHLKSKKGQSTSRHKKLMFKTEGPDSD
compound,measurement,setting,value
S=C(SSC(=S)N1CCCCC1)N1CCCCC1,activation,[1],-16.7%
COP(=S)(OC)Oc1ccc(Sc2ccc(OP(=S)(OC)OC)cc2)cc1,activation,[1],-14.2%
NC(Cc1cc(O)c(O)cc1O)C(=O)O (stereo unspecified),activation,[1],-19.2%
same,Potency,[2],inactive
Cc1ccc(Cl)c(O)c1,activation,[1],5.08%
CCN1CCN(C(=O)Cc2ccc(Nc3ncc(F)c(Nc4ccc(C(=O)Nc5ccccc5Cl)cc4)n3)cc2)CC1,Potency,[1],4.78 µM (active)
same,activation,[1],33.8%
same,Potency,[3],inactive
same,Potency,[4],inactive
same,Potency,[5],2.95 µM (active)
same,Potency,[6],1.48 µM (active)
same,Potency,[7],1.48 µM (active)
same,Potency,[8],3.72 µM (active)
same,Potency,[9],7.42 µM (active)
Cc1ccc(N=CN(C)C=Nc2ccc(C)cc2C)c(C)c1,activation,[1],13%
CC1=C2[C@H]3OC(=O)[C@@H](C)[C@@H]3CC[C@@]2(C)C=CC1=O,activation,[1],11.7%
N#C/C(=C/c1ccc(O)c(O)c1)C(N)=S,activation,[1],-33.2%
same,Potency,[2],inactive
CN1CCN(c2ccc([N+](=O)[O-])c3no[n+]([O-])c23)CC1,Potency,[1],21.3 µM (active)
same,activation,[1],8.01%
same,Potency,[4],inactive
same,Potency,[5],9.34 µM (active)
same,Potency,[6],14.8 µM (active)
same,Potency,[7],18.6 µM (active)
Cc1[nH]nc2ccc(-c3cncc(OC[C@@H](N)Cc4c[nH]c5ccccc45)c3)cc12,Potency,[1],8.63 µM (active)
same,activation,[1],8.93%
same,Potency,[3],inactive
same,Potency,[4],inactive
same,Potency,[10],1.05 µM (active)
same,Potency,[5],0.934 µM (active)
same,Potency,[6],0.263 µM (active)
CNC(C)Cc1ccc2c(c1)OCO2 (stereo unspecified),activation,[1],17.5%
CO[C@H]1CC=C2CCN3CCC4=C(CC(=O)OC4)[C@]23C1,activation,[1],-25.9%
same,Potency,[2],inactive
CC[C@@H](CO)NC(=O)[C@@H]1C=C2c3cccc4c3c(cn4C)C[C@H]2N(C)C1,activation,[1],-3.95% and -69.3%
same,Potency,[2],inactive
CC(Cc1ccccc1)N(C)Cc1ccco1 (stereo unspecified),activation,[1],-11.7%
O=C(Cc1ccc(Cl)c(Cl)c1)N1CCCCC1CN1CCCC1 (stereo unspecified),activation,[1],-15.5%
same,Potency,[2],inactive
CCS(=O)(=O)C(C)(C)S(=O)(=O)CC,activation,[1],-5.86%
Clc1ccc(N2CC3CCC(C2)N3)nn1,activation,[1],-9.56%
same,Potency,[2],inactive
O=[N+]([O-])O[C@H]1CO[C@H]2[C@@H]1OC[C@H]2O[N+](=O)[O-],activation,[1],34.5%
Cn1cc(C2=C(c3cn(C4CCN(Cc5ccccn5)CC4)c4ccccc34)C(=O)NC2=O)c2ccccc21,Potency,[1],21.7 µM (active)
same,activation,[1],38.7%
same,Potency,[7],5.25 µM (active)
CN(C)CCc1c[nH]c2ccc(O)cc12,activation,[1],5.08%
COC1=CC(C)=C[C@@H](C)[C@@H](O)[C@@H](C)CC(C)=CC=C[C@H](OC)[C@H]([C@@H](C)[C@@H](O)[C@H](C)[C@@]2(O)C[C@@H](O)[C@H](C)[C@@H](C(C)C)O2)OC1=O,activation,[1],6.87%
C[C@]12Cc3cn[nH]c3C[C@@H]1CC[C@@H]1[C@H]2CC[C@@]2(C)[C@H]1CC[C@]2(C)O,activation,[1],-11.9%
CCOCCOC(C)=O,activation,[1],-27.7%
CC[C@@H](CO)NC(=O)[C@@H]1C=C2c3cccc4[nH]cc(c34)C[C@H]2N(C)C1,activation,[1],-0.565% and -21.9%
same,Potency,[2],inactive
COc1ccc2c(c1OC)CN1CCc3cc4c(cc3C1C2)OCO4 (stereo unspecified),Potency,[1],34.3 µM (active)
same,activation,[1],26.6%
c1ccc(CCCN2CCN(CCOC(c3ccccc3)c3ccccc3)CC2)cc1,activation,[1],1.41% and -30.2%
same,Potency,[2],inactive
NC(=O)COc1c(F)cc(SCCNS(=O)(=O)c2ccccc2)cc1F,activation,[1],-8.4%
same,Potency,[2],inactive
same,Potency,[11],inactive
same,Potency,[12],inactive
same,Potency,[13],11.3 µM (active)
same,Potency,[14],inactive
same,Potency,[15],14.2 µM (active)
O=C1CC[C@@]2(O)C3Cc4ccc(O)c5c4C2(CCN3CC2CC2)[C@H]1O5 (stereo partly specified),activation,[1],-10.4%
same,Potency,[2],inactive
same,Potency,[11],inactive
